# In PubChem BioAssay (NCATS):
# Records with an inconclusive call do not appear. Where a call stands in place of a potency, no number is given. Calls of active or inactive are those of the source. Unless noted, calls follow the shape of the dose curve; as a rule, active = well fitted curve in the direction sought with a large enough effect; inconclusive = small, poorly fitted or top-dose-only effect, or another doubt; inactive = no such curve, though single readings can be large; an effect the other way counts as inactive or inconclusive.
# Tests used:
# [1] = target: Luciferin 4-monooxygenase (Photinus pyralis) (UniProt P08659); experiment: Firefly luciferase counterscreen qHTS: Assay Interference Panel against the NCATS CANVASS Library (AID 1347363); also: series mostly up to about 57 µM
# Chain of Luciferin 4-monooxygenase (Photinus pyralis) (P08659 whole entry, looked up): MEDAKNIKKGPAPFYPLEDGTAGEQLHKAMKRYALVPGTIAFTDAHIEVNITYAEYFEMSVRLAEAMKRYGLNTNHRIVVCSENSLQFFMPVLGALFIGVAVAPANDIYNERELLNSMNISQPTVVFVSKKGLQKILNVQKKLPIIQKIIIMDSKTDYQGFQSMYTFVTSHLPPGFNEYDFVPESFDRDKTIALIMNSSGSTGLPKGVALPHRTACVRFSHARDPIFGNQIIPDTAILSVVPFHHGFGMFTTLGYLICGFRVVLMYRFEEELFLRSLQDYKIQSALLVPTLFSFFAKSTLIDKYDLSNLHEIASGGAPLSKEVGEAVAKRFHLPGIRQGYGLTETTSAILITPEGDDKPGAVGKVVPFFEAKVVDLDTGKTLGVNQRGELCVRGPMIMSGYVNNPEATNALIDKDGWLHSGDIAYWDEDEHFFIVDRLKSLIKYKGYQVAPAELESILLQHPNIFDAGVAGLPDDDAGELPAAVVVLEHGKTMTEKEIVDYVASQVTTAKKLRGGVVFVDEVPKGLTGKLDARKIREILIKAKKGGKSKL
# How it was run: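 Purified P. pyralis luciferase was added to compounds (11-point series) preincubated 15 min at room temperature with substrate containing 0.013 mM D-luciferin and 0.013 mM ATP; luminescence was read after 5 min.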
# [2] = KB-8-5-11 Cancer Cell Toxicity qHTS against the NCATS CANVASS Library (AID 1347364); also: potency is read from the fitted curve at half-maximal effect; nearly all actives have a fitted effect of over 75% in size
# How it was run: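 KB-8-5-11 cells (500/well) in DMEM + 10% FBS were exposed to compounds in an 11-point qHTS series for 72 hr at 37C, 5% CO2. Viability was read by CellTiter-Glo luminescence.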
# [3] = SDT Cancer Cell Toxicity qHTS against the NCATS CANVASS Library (AID 1347365); also: potency is read from the fitted curve at half-maximal effect; nearly all actives have a fitted effect of over 60% in size
# How it was run: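 SDT canine glioma cells (500 cells/well) were exposed to compounds in an 11-point series for 72 hr at 37C, 5% CO2; viability was read as ATP content by CellTiterGlo luminescence.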
# [4] = KB-3-1 Cancer Cell Toxicity qHTS against the NCATS CANVASS Library (AID 1347366); also: potency is read from the fitted curve at half-maximal effect; nearly all actives have a fitted effect of over 75% in size
# How it was run: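 KB-3-1 cells (500/well) in DMEM with 10% FBS were exposed to compounds for 72 h at 37C. Viability was read by CellTiter-Glo luminescence.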
# [5] = G06 Cancer Cell Toxicity qHTS against the NCATS CANVASS Library (AID 1347368); also: potency is read from the fitted curve at half-maximal effect; nearly all actives have a fitted effect of over 60% in size
# How it was run: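 G06 dog glioma cells seeded at 500 cells/well were exposed to compounds (11-point qHTS series) for 72 hr at 37C, 5% CO2; viability read as ATP content by CellTiterGlo luminescence.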
# [6] = MCF7 Cancer Cell Toxicity qHTS against the NCATS CANVASS Library (AID 1347369); also: potency is read from the fitted curve at half-maximal effect
# How it was run: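 MCF7 cells (500/well) were exposed 72 h at 37 °C to compounds in an 11-point series. Viability was read as ATP content by CellTiterGlo luminescence.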
# [7] = qHTS for ATAD5 Antagonist screened against the NCATS CANVASS Library (AID 1347370); also: potency is read from the fitted curve at half-maximal effect; nearly all actives have a fitted effect of over 65% in size
# How it was run: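 HEK293T cells with a stably integrated ATAD5-controlled luciferase reporter were exposed to compounds (11-pt) alongside 10 uM 5-fluorouridine as ATAD5 stabilizer for 16hr at 37C. Viability was read by CellTiter-Fluor fluorescence, then ATAD5 by luminescence.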
# [8] = target: Nuclear receptor subfamily 1 group I member 3 (Homo sapiens) (UniProt Q14994); experiment: qHTS for Constitutive Androstane Receptor (CAR) Antagonist screened against the NCATS CANVASS Library (AID 1347372);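 also: cells stimulated with 50 nM CITCO agonist so inhibition reflects antagonism; series mostly up to about 46 µM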
# Chain of Nuclear receptor subfamily 1 group I member 3 (Homo sapiens) (Q14994 whole entry, looked up): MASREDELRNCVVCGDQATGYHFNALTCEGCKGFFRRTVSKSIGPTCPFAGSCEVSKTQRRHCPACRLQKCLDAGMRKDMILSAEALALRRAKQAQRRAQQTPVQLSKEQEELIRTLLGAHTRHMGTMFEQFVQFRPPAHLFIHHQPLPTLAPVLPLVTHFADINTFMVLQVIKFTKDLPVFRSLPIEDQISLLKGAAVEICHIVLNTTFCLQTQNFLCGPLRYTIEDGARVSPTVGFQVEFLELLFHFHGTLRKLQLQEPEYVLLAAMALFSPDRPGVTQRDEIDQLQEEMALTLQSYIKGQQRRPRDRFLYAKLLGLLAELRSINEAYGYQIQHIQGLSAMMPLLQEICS
# How it was run: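 HepG2 cells stably carrying hCAR and a CYP2B6-2.2kb luciferase reporter were exposed to compounds plus 50 nM CITCO for 24hr at 37C. CAR activity was read by ONE-Glo luminescence, with viability measured first by CellTiter-Fluor.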
# [9] = target: Nuclear receptor subfamily 1 group I member 3 (Homo sapiens) (UniProt Q14994); experiment: qHTS for Constitutive Androstane Receptor (CAR) Agonist screened against the NCATS CANVASS Library (AID 1347373);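 also: every well also contained 1.5 µM PK11195 alongside the test compound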
# How it was run: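 HepG2 cells stably expressing hCAR and a CYP2B6-2.2kb luciferase reporter were treated for 24hr at 37C with compounds (11-point qHTS) in the presence of 1.5uM PK11195. Reporter activation was read by ONE-Glo luminescence.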
# [10] = qHTS for Hypoxia signaling pathway (HIF-1) agonists against the NCATS CANVASS Library (AID 1347375)
# How it was run: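 HRE-bla ME-180 cells (beta-lactamase reporter under hypoxia responsive element) in 0.5% dialyzed FBS medium, 5 h at 37C, then compound 17 h, 11-point qHTS series. CCF4-AM FRET substrate 2 h RT; 460/530 nm emission read.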
# [11] = 10-beta competent E. coli microbial cell viability qHTS against the NCATS CANVASS Library (AID 1347376); also: series mostly up to about 46 µM
# How it was run: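 10-beta competent E. coli (0.9 OD culture diluted to 0.2 OD) exposed to compounds in an 11-point qHTS series, incubated overnight at 37C, 5% CO2. Viability read as ATP by BacTiter-Glo luminescence after 20 min at room temperature.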
# [12] = DH5-alpha competent E. coli microbial cell viability qHTS against the NCATS CANVASS Library (AID 1347377); settings: outcome: dose series up to 46.1 µM
# How it was run: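 DH5-alpha E. coli suspension (0.9 OD culture diluted to 0.2 OD) exposed to compounds in an 11-point series, overnight at 37C, 5% CO2. Viability read as ATP by BacTiter-Glo luminescence after 20 min at room temperature.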
# [13] = qHTS for H2AX Agonists against the NCATS CANVASS Library (AID 1347378)
# How it was run: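 CHO-K1 cells (1000/well, overnight at 37C) exposed to compounds at several concentrations for 3 hr at 37C, 0.76% DMSO final. Lysates read by TR-FRET (phospho-H2AX S139 Eu-cryptate antibody / H2AX-d2 antibody) after 24 hr at room temperature; 665/615 nm ratio.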
# [14] = qHTS for Inflammasome Signaling Inhibitors: IL-1-beta AlphaLISA screen against the NCATS CANVASS Library (AID 1347379);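 also: human THP-1 cells primed with LPS then triggered with ATP; secreted IL-1B measured as AlphaLISA emission at 615 nm; potency is read from the fitted curve at half-maximal effect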
# How it was run: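 Human THP-1 cells were pretreated 1 hr at 37 °C with compounds (up to 57.5 uM final), then stimulated with LPS (250 ng/mL final) and ATP (1.25 mM final). Secreted IL-1B was read by AlphaLISA after 16 hr.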
# [15] = qHTS for Antimalaria activity screened against the NCATS CANVASS Library (AID 1347380); also: potency is read from the fitted curve at half-maximal effect; nearly all actives have a fitted effect of over 40% in size
# How it was run: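 P. falciparum Dd2-infected RBCs (2.5% hematocrit final, 0.3% parasitemia) in Albumax II RPMI were exposed to compounds in an 11-point qHTS series for 72 h at 37C under 5% O2/5% CO2, then lysed with SYBR Green.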
# [16] = Inflammasome Signaling qHTS Counterscreen: IL-1-beta AlphaLISA counterscreen against the NCATS CANVASS Library (AID 1347381);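 also: cell-free check with purified IL-1β in medium and no THP-1 cells; series mostly up to about 57 µM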
# How it was run: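 To flag interference with the AlphaLISA read-out, a known amount of purified IL-1-beta (4 pg) replaced cell supernatant. Detection used anti-IL-1-beta acceptor beads, biotinylated antibody and streptavidin donor beads at room temperature.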
# [17] = Cytotoxicity qHTS for assessment of Hepg2 cells membrane integrity screened against the NCATS CANVASS Library (AID 1347387)
# How it was run: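 HepG2 cells (2000/well) attached overnight at 37C, then received compounds in an 11-point series at 0.59 nM - 46 uM final for 5 hr. LDH release was detected fluorometrically (ex 560/em 590 nm) with CytoTox-ONE reagent after 10 min at room temperature.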
# [18] = qHTS for Activators of p53 Stress Response Pathway screened against the NCATS CANVASS Library (AID 1347388); also: potency is read from the fitted curve at half-maximal effect
# How it was run: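 p53RE-bla HCT-116 cells (4000/well) were plated 5 h at 37C, exposed to compounds for 16 h at 37C over an 11-point concentration series, then loaded with CCF4 for 2 h at room temperature; 460/530 nm emission ratio read.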
# [19] = qHTS assay for small molecule disruptors of mitochondrial membrane potential screened against the NCATS CANVASS Library (AID 1347389); also: series mostly up to about 46 µM; nearly all actives have a fitted effect of over 60% in size
# How it was run: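 HepG2 cells (2,000/well) were plated overnight at 37C, exposed to compound for 1 hr at 37C/5% CO2, then loaded with Mito-MPS dye for 30 min. Depolarization was read as a drop in red (590 nm) to green (535 nm) fluorescence ratio.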
# [20] = Secretion counterscreen for inhibitors of the SERCaMP assay screened against the NCATS CANVASS Library (AID 1347390);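 also: light from luciferase secreted into medium read as a measure of general secretion; potency is read from the fitted curve at half-maximal effect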
# How it was run: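 SH-SY5Y cells with constitutively secreted GLuc reporter, 1000 cells/well, treated 20 h at 37C with compounds at 0.001 - 77 uM final; secreted luciferase read as luminescence after coelenterazine; Brefeldin A as positive control.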
# [21] = qHTS for activators of dead-cell proteases activity screened against the NCATS CANVASS Library (AID 1347392);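 also: luminescence from protease leaking out of membrane-damaged cells cleaving impermeant substrate; rising signal means more cytotoxicity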
# How it was run: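 HepG2 cells (2000/well) attached 18 h at 37C, then exposed 5 h to compounds (11-point qHTS). Dead-cell protease activity read as luminescence from cell-impermeant AAF-aminoluciferin substrate after 15 min at room temperature.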
# [22] = Viability qHTS for inhibitors of the SERCaMP assay screened against the NCATS CANVASS Library (AID 1347400); also: potency is read from the fitted curve at half-maximal effect; nearly all actives have a fitted effect of over 70% in size
# How it was run: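 SH-SY5Y-GLuc SERCaMP MJH297-derived cells (1000 cells/well) were pre-incubated 4 h at 37C, then exposed to compounds for 48 h. Viability was read as CellTiter-Glo luminescence; bortezomib served as positive control.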
# [23] = Redox Reaction Profiling qHTS: Assay Interference Panel against the NCATS CANVASS Library (AID 1347401)
# How it was run: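 Resazurin (5 uM) conversion to resorufin measured with 200 uM DTT in 50 mM HEPES pH 7.3, 50 mM NaCl. Compounds tested in 11-point qHTS series. Fluorescence (ex 525/em 598 nm) read before and after 15 min dark incubation.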
# [24] = qHTS for inhibitors of Rabies Virus screened against the NCATS CANVASS Library (AID 1347402; calls by dose curve; also: series mostly up to about 46 µM)
# [25] = Primary qHTS for inhibitors of nuclear receptor binding SET domain protein 2 (NSD2) in an isogenic RCH-ACV NSD2 p.E1099K mutant (9B) (AID 1645876); also: potency is read from the fitted curve at half-maximal effect; nearly all actives have a fitted effect of over 70% in size
# [26] = Primary qHTS for inhibitors of nuclear receptor binding SET domain protein 2 (NSD2) in an RCH-ACV wild type WT cells (2C) (AID 1645877); also: potency is read from the fitted curve at half-maximal effect; nearly all actives have a fitted effect of over 70% in size
smiles,measurement,setting,value
COc1ccc2c(c1)[nH]c1c(C)nccc12,outcome,[1],inactive
same,Potency,[2],38.2 µM (active)
same,Potency,[3],24.1 µM (active)
same,Potency,[4],42.9 µM (active)
same,Potency,[5],24.1 µM (active)
same,Potency,[6],34 µM (active)
same,Potency,[7],2.41 µM (active)
same,Potency,[8],inactive
same,outcome,[9],inactive
same,Potency,[10],inactive
same,outcome,[11],inactive
same,outcome,[12],inactive
same,Potency,[13],inactive
same,Potency,[14],31.4 µM (active)
same,Potency,[15],0.0054 µM (active)
same,outcome,[16],inactive
same,outcome,[17],inactive
same,Potency,[18],21.5 µM (active)
same,Potency,[19],inactive
same,Potency,[20],62.7 µM (active)
same,Potency,[21],inactive
same,Potency,[22],27.8 µM (active)
same,Potency,[23],inactive
same,outcome,[24],inactive
same,Potency,[25],16.4 µM (active)
same,Potency,[26],8.2 µM (active)
